Test results from PubChem BioAssay (NCATS).
Results filed as inconclusive are left out. Activity calls are given as the source filed them. The call rests on the fitted dose curve; in most records, active means well fitted curve in the direction sought with a large enough effect; inconclusive means small, poorly fitted or top-dose-only effect, or another doubt; inactive means no such curve, though single readings can be large; an effect the other way counts as inactive or inconclusive.

Key:
[1] = Cellular Toxicity (caspase-3) HepG2 (AID 654);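 further: cells exposed to compound for 16 hours before reading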
How it was run: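 Concentration-response AC50 values reflect caspase-3/7 induction in HepG2 cells after 16 hours of compound exposure, quantified by luminescence from liberated aminoluciferin and referenced to 100 uM tamoxifen as full stimulation.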

[2] = Cellular Toxicity (caspase-3) Jurkat (AID 655);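 further: cells exposed to compound for 16 h at 37 °C before reading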
How it was run: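 qHTS in human Jurkat T-cell leukemia line: 16 hr compound treatment at 37 °C, caspase-3/7 activity measured by Caspase-Glo luminescence. AC50 derived from Hill equation.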

[3] = Cellular Toxicity (caspase-3) SHSY5Y (AID 657)
How it was run: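 Readout: caspase-cleaved peptide-aminoluciferin substrate driving luciferase light in SH-SY5Y neuroblastoma cells after 16 h treatment. Response normalized to DMSO and 10 uM staurosporine controls.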

[4] = Cellular Toxicity (caspase-3) BJ (AID 658)
How it was run: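 Caspase-Glo 3/7 luminescence, read 1 hr after reagent at room temperature, in normal BJ fibroblasts exposed 16 hours at 37 °C. AC50 values from Hill-equation concentration-response, scaled between DMSO basal and 10 uM staurosporine as 100%.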

[5] = Cellular Toxicity (caspase-3) MRC-5 (AID 659)
How it was run: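 Luminescent Caspase-Glo 3/7 read-out (1 h, room temperature) after a 16 h, 37 °C compound exposure of MRC-5 lung fibroblasts at 1500 cells/well. Concentration-response AC50 from Hill equation; 0% DMSO, 100% 10 uM staurosporine.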

[6] = Cellular Toxicity (caspase-3) Mesangial (AID 660);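 further: combined caspase 3 and 7 activity read by Caspase-Glo luminescence; cells exposed to compound for 16 h before the caspase read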
How it was run: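 AC50 values come from Hill-equation fits of caspase 3/7 activation, measured as Caspase-Glo luminescence in human glomerular mesangial cells exposed to compound for 16 h at 37 °C; 100% set by 100 uM tamoxifen.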

[7] = Cellular Toxicity (caspase-3) SK-N-SH (AID 661)
How it was run: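 Apoptosis readout in SK-N-SH neuroblastoma: Caspase-Glo 3/7 luminescence following 16 hr treatment in complete culture medium. Normalization used DMSO and 10 uM staurosporine controls.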

[8] = Cellular Toxicity (caspase-3) H-4-II-E (AID 663);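 further: cells exposed to compound for 16 hr before readout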
How it was run: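 Caspase 3/7 activation measured by luminescent aminoluciferin substrate cleavage after 16 hr compound treatment of H-4-II-E cells in complete medium. Increase normalized between DMSO (basal) and 100 uM tamoxifen (100%); Hill-equation AC50 from concentration-response.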

[9] = Cellular Toxicity (caspase-3) N2a (AID 665);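 further: compound exposure lasted 16 h at 37 °C before readout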
How it was run: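 Concentration-response qHTS: compound-induced caspase-3/7 luminescence in N2a cells (16 h, 37 °C), relative to DMSO and 10 uM staurosporine controls; AC50 obtained using the standard Hill equation.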

[10] = Cellular Toxicity (caspase-3) NIH 3T3 (AID 666)
How it was run: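 Activity: caspase-3/7 induction, NIH 3T3 cells, 16 hr treatment at 37°C, luminescent Caspase-Glo detection; AC50 via Hill equation.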

Measured: outcome

CCCCCCCCc1ccc(O)cc1
inactive: all assays above

C=CC(=O)NCNC(=O)C=C
inactive: all assays above

CC(=O)[O][Hg][c]1ccccc1
not listed: [2]
inactive: all other assays above

Nc1ccc(Cl)cc1N
not listed: [1] | [2]
inactive: all other assays above

Nc1ccc(Sc2ccc(N)cc2)cc1
inactive: all assays above

O=[N+]([O-])c1c2ccccc2cc2ccccc12
inactive: all assays above

CC(C)(O)C(=O)Nc1ccc([N+](=O)[O-])c(C(F)(F)F)c1
inactive: all assays above

C1CCC(NC2CCCCC2)CC1
inactive: all assays above

O=C(O)C(Cl)Cl
inactive: all assays above

c1cc2ccc3cccc4ccc(c1)c2c34
inactive: all assays above

Cc1cc(O)ccc1Cl
inactive: all assays above

CN(C)[C@@H]1C(=O)C(C(N)=O)=C(O)[C@@]2(O)C(=O)C3=C(O)c4c(O)cccc4[C@@](C)(O)[C@H]3[C@H](O)[C@@H]12
inactive: all assays above

COc1ccc(C(c2ccc(OC)cc2)C(Cl)(Cl)Cl)cc1
inactive: all assays above

CCOP(=O)(NC(C)C)Oc1ccc(SC)c(C)c1 (configuration not stated)
inactive: all assays above

COC(C)(C)CCCC(C)C/C=C/C(C)=C/C(=O)OC(C)C (configuration not stated)
inactive: all assays above

O=S(=O)(c1ccc(Cl)cc1)c1ccc(Cl)cc1
inactive: all assays above

OCCCBr
inactive: all assays above

Nc1ccc(Cl)cc1
inactive: all assays above

Nc1ccc([N+](=O)[O-])cc1
inactive: all assays above

CCCCC(CC)COC(=O)c1ccccc1C(=O)OCC(CC)CCCC (configuration not stated)
inactive: all assays above

O=[N+]([O-])c1c(Cl)c(Cl)cc(Cl)c1Cl
inactive: all assays above

CCCCOC(=O)c1ccccc1C(=O)OCc1ccccc1
inactive: all assays above

CN(C)NC(=O)CCC(=O)O
inactive: all assays above

O=C(O)COc1ccccc1
inactive: all assays above

CCOCCOC(C)=O
inactive: all assays above

O=[N+]([O-])c1cc([N+](=O)[O-])c2ccccc2c1
inactive: all assays above
